# In PubChem BioAssay (NCI):
# Several values for one entry are separate records, joined by “and”; a condition that tells them apart may be missing. Equal entries are not always repeated. About 83,000 compounds went through this panel and 20% of them were active in at least one assay; those are over-represented in the sample as a whole.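 A percent growth of 40 corresponds to 60% growth inhibition; 0 means no net growth; -100 means all cells died. Active threshold: below 10.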 Activity calls are given as the source filed them.
# Test system: SK-OV-3 ovarian
# Test: NCI-60 one-dose screen, 48 h (100 = growth as untreated, 0 = no growth, -100 = all killed)
# Settings: 10 µM
# Method: Growth inhibition of the SK-OV-3 human tumor cell line is measured as a screen for anti-cancer activity. Cells are grown in 96 well plates and exposed to the test compound for 48 hours. Compounds are tested at a single concentration, which is 10^-5 M for most compounds. The reported endpoint is percent growth (GI% or GIPRCNT), where numbers from 0 - 100% represent growth inhibition, and numbers from -100% - 0 represent cell death. For example, a value of 40 represents 60% growth inhibition. A value of 0 means no net growth occurred over the course of the experiment. A value of -40 indicates 40% of cells at the beginning of the experiment died by the end of the experiment. A value of -100 means all cells are dead at the end of the experiment.
# NCI-60 Human Tumor Cell Lines Screen was performed using the standard one-dose NCI protocol, which is described in more detail at https://dtp.cancer.gov/discovery_development/nci-60/default.htm.
# Compounds with GIPRCNT values below 10 were considered active. Activity score was based on GIPRCNT using the following formula: […]
# Score is 0 for GIPRCNT values of 100 or above, 50 for GIPRCNT values of 0, and 100 for GIPRCNT values of -100.
row,Compound,growth
1,O=C(Nc1c(Cl)cccc1Cl)Oc1cccc2cccnc12,65.4% (inactive)
2,CN(C)C(=O)c1ccc(SC(=S)NCc2ccccc2)cc1,108% (inactive)

# Same assay, conditions: 10 µM unless noted
row,Compound,growth
1,Oc1c(Cl)cc(Cl)c2cccnc12,86.5% (inactive) and 65.8% (inactive)
2,N#CSCc1c(Cl)cccc1Cl,96.6% (inactive)
3,CN(C)c1ccc(C(=C2C=CC(=[N+](C)C)C=C2)c2ccc(N(C)C)cc2)cc1 (tested in a mixture with another compound),-81.1% (active)
4,O=C1c2ccccc2C(=O)c2sc(Nc3ccc(Cl)cc3)nc21,100% (inactive)
5,O=C1NC(=O)/C(=C/C=C/c2ccccc2)S1,74.7% (inactive)
6,CCC(CC)COC(=O)c1ccc(O)c(O)c1,67% (inactive)
7,N[C@H](C(=O)O)[C@@H]1CC(Cl)=NO1,34.1% [20 µM] (inactive)
8,CC1SC(=S)N(c2ccc(Cl)cc2)C1=O (stereo not given),117% (inactive) and 99.4% (inactive)
9,Cc1c2ccccc2c(C)c2c1ccc1ccccc12,99.4% (inactive)
10,COc1ccc2nc3cc(Cl)ccc3c(NCCNc3c4ccc(Cl)cc4nc4ccc(OC)cc34)c2c1,-95.6% (active)
11,CC1OC(OC2C(OC3CCC4(C)C(CCC5(C)C4CC=C4C6CC(C)(C)CCC6(CO)C(O)CC45C)C3(C)C)OC(C(=O)O)C(OC3OC(COC4OC(CO)C(O)C(O)C4O)C(O)C(O)C3O)C2O)C(O)C(O)C1O (stereo not given),-83.4% (active)
12,CN(Cc1cnc2nc(N)nc(N)c2n1)c1ccc(C(=O)NC(CCC(=O)O)C(=O)O)cc1 (stereo not given),59.3% (inactive)
13,CCCCCCCCCCCCCCCCCCOP(=O)([O-])OC1CC[N+](C)(C)CC1,35.9% (inactive) and 48.2% (inactive)
14,Nc1ccc(SSc2ccc(N)cc2)cc1,114% (inactive)
15,CCCCCCCCCCCCCCCC[N+](C)(CCO)Cc1cnc[nH]1 (stereo not given),-21% (active)
16,O=C1c2ccccc2C(=O)N1c1ccccc1,99.1% (inactive)
17,Cc1ccc2c(ccc3c[n+]4c5ccccc5ccc4n32)c1,0.442% (active)
18,Oc1c(Br)cc(Cl)cc1C(c1cc(Cl)cc(Br)c1O)C(Cl)(Cl)Cl,32.5% (inactive)

row,Compound,growth
1,O=[N+]([O-])c1ccc2c(N=Nc3ccc4ccccc4c3O)c(O)cc(S(=O)(=O)O)c2c1,90% (inactive)
2,COc1cc(/C=C/C(C)=O)ccc1O,94% (inactive) and 112% (inactive)
3,COc1cc(/C=C(/C)C[N+](=O)[O-])ccc1O,103% (inactive)
4,CC(C)(C)c1ccc(O)c(C2CCCCC2)c1,109% (inactive)
5,CCN1/C(=C\c2cc[n+](CC)c3ccccc23)C=Cc2ccccc21,3.69% (active)
6,NC1=CC(=O)c2ccccc2C1=O,92.3% (inactive)
7,O=C(Oc1cccc2cccnc12)c1ccccc1,106% (inactive)
8,C1=C(c2ccccc2)C(c2ccc(OCCN3CCCCC3)cc2)Oc2ccccc21 (stereo not given),74% (inactive)
9,O=C(/C=C\c1cc(Br)ccc1O)/C=C/c1cc(Br)ccc1O,18.9% (inactive)
10,CN1c2ccccc2C(C)(C)C12C=Cc1cc(O)ccc1O2 (stereo not given),71.4% (inactive)
11,Cc1ccc2nc(C[n+]3ccc4ccccc4c3)ccc2c1,70% (inactive)
12,Nc1ncnc2c1ncn2C1OC(CO)C(O)C1O (stereo not given),104% (inactive) and 100% (inactive)
13,N#Cc1ccc([N+](=O)[O-])o1,96.4% (inactive)
14,Cn1c2c(c3ccccc31)CCN1C[C@@H]3CCCC[C@H]3C[C@@H]21,9.15% (active)
15,Cc1ccc2nc(-[n+]3cc4ccccc4cc3C)ccc2c1,38.3% (inactive)
16,Cn1c2ccccc2c2nnc(N/N=C/c3ccccn3)nc21,-11.1% (active)
17,COc1ccccc1/C=C\C(=O)c1ccccc1,94.5% (inactive)
18,Oc1ccc(/C=N/NC(=S)Nc2ccccc2)nc1,18.9% (inactive)

# Same assay, conditions: 100 µM
row,Compound,growth
1,O=C(Nc1c(Cl)cccc1Cl)Oc1cccc2cccnc12,18% (inactive)
2,CN(C)C(=O)c1ccc(SC(=S)NCc2ccccc2)cc1,108% (inactive)
